Our source for the Potency and activity change, negative = cell killing values is PubChem BioAssay AID902 (National Center for Advancing Translational Sciences (NCATS), 2007).

Screen size: about 130,000 compounds; about 1,900 (1.5%) were called active. Inconclusive results (about 5%) are left out. Shown is part of a subset that was picked to be rich in actives. Where a call stands in place of a potency, no number is given. A number with no mark means an inactive call. Calls come from the whole dose curve; as a rule, active = well fitted cell-killing curve with a large enough effect; inconclusive = small, poorly fitted or top-dose-only effect; inactive = no such curve, though single readings can be large or run the other way.
Potency is the fitted concentration of half-maximal effect.

The test can be described thus: qHTS Screen for Compounds that Selectively Target Cancer Cells with p53 Mutations: Cytotoxicity of p53ts Cells at the Nonpermissive Temperature. Note: nearly all actives have a fitted effect of over 55% in size. The following applies: H1299-p53A138V viability at 39C, ATP luminescence, 24 h; series mostly up to 46.1 µM. The source says:
NIH Chemical Genomics Center [NCGC] NIH Molecular Libraries Screening Centers Network [MLSCN] MLSCN Grant: 1 X01 MH079844-01 Assay Submitter (PI): Dr. SUN, YI, University of Michigan NCGC Assay Overview: Synthetic Lethal Screen for Compounds to Kill Cancer Cells with p53 Mutation. Tumor suppressor gene p53 serves as a major cellular barrier against tumorigenesis. […] The goal of this screening is to identify small molecule probes that selectively kill cancer cells with mutations in p53. This screening was carried out using two lines of H1299 lung cancer cells. The H1299-p53 A138V line express a temperature sensitive p53 mutant (p53ts) in which the mutant p53 protein (A138V) is in the mutant confirmation when grown at 39C (the nonpermissive temperature) and in the wild type conformation when grown at 32C (the permissive temperature). A H1299-neo line (p53 null) grown at both 39C and 32C were used as counter-screens to filter out false positive associated with temperature shifting. The small molecular compounds that selectively target mutant p53-containing cancer cells were selected as candidate probes for further study. A cytotoxicity assay based on the measurement of ATP contents in cells was used in this screen. Concentration-responses of all the compounds in the library collection were determined in qHTS using the cell lines and temperature conditions as above.
NCGC Assay Protocol Summary: Both the H1299-p53A138V and H1299-neo cell lines were provided by Dr.Yi Sun, a PI at the University Michigan. The cells were maintained and cultured at 37C. The resuspended frozen cells were used to plate the cells in the 1536-well assay plates at a density of 600 cells per well in 5 ul medium. The assay plates with the cells were incubated at 37C for 16 to 30 hours before the experiments. The library compounds in DMSO solution were added to the cells in assay plates and incubated 24 hours at 39C (for mutant p53 conformation) or 32C (for normal p53 conformation as control). An ATP_lite assay kit (PerkinElmer) was used to determine the cell viability. Tomaxifen (100uM) was used as the positive control for cell killing. Data were normalized to the controls for basal activity (DMSO only) and 100% killing (100uM tamoxifen). AC50 values were determined from concentration-response data modeled with the standard Hill equation. P53 assay protocol: 1. Reagent; 5 uL H1299-p53A138V or H1299-neo cell cells/well 2. Time; overnight; 37C incubation 3. Compounds; 23 nL; 5.9 nM to 46 uM 4. Controls; 23 nL; Tamoxifen 100 uM 5. Time; 24 hr; 39C incubation 6. Reagent; 3 uL; ATP_Lite reagent 7. Time; 20 min; Room Temperature 8. Detection; Luminescence; Viewlux plate reader Keywords: p53, synthetic lethal, cancer, cell viability, cytotoxicity, H1299 cell line, luminescence, MLSMR, MLSCN, NIH Roadmap, qHTS, NCGC
Consider `N#Cc1c(Cl)c(Cl)c(Cl)c(C#N)c1Cl`, for which the Potency is 6.31 µM (active).
On the same count and under the same terms, as for `C[C@@]1([C@@H](NP(=O)(c2ccccc2)c2ccccc2)c2ccccc2)C[C@H]1CCO`, the entry is “inactive”.
As for `CC[C@@](O)(C(=O)O)c1cc2n(c(=O)c1CO)Cc1cc3ccccc3nc1-2`, the activity change, negative = cell killing was 11.1% [at 9.22 µM].
As to `C/C(=C\C=C/[C@@H](C)C(=O)O)[C@H]1CN[C@H](C(=O)O)[C@@H]1CC(=O)O`, the Potency result was “inactive”.
The same measure, in the same setting: to `CCC(C)C(=O)O[C@@H]1C[C@@]2(C)C(c3ccoc3)OC(=O)CC23OC2(C)O[C@@]14[C@@]1(C)C(CC(=O)OC)C5(C)CC1(O)C(O)(C5OC(=O)C1(C)OC1C)C(OC(C)=O)[C@@]34O2` (stereo not given in full) belongs “inactive”; to `CC(C)(Cc1c[nH]c2ccc(Cl)cc12)NCCOc1ccccc1OCC1CC1`, 25.1 µM (active); to `Cn1c(O)c(C=NCCN2CCNCC2)c(=O)n(C)c1=O`, “inactive”.
The same measure, in the same setting: as for `COc1cc(C(c2c(O)c3ccccc3oc2=O)c2c(C)n(C)n(-c3ccccc3)c2=O)ccc1O` (stereo not given), the entry is “inactive”; as for `Fc1ccc(C(OCCN2CCN(C/C=C\c3ccccc3)CC2)c2ccc(F)cc2)cc1`, 31.6 µM (active).
Still for that read-out and setting: as for `Clc1ccc([C@@H]2C[C@H]3CC[C@@H]2N3)cn1`, the entry is “inactive”.
In the case of `CC(C)(O)/C=C\C(=O)[C@](C)(O)[C@H]1[C@H](O)C[C@]2(C)[C@@H]3CC=C4[C@@H](C=C(O)C(=O)C4(C)C)[C@]3(C)C(=O)C[C@@]12C`, the activity change, negative = cell killing was -1.33% [at 9.22 µM].
Take `Cn1cc(/C=C/c2nc3ccccc3c(=O)n2-c2ccccc2)c2ccccc21`: the Potency entry was “inactive”.
On the same count and under the same terms, as for `Cc1ccc(-n2c(/C=C/c3cccc(C(F)(F)F)c3)nc3ccccc3c2=O)cc1`, the entry is “inactive”; as for `CC[C@@H]1CN2CC[C@@H]1C[C@H]2[C@H](O)c1ccnc2ccc(OC)cc12`, “inactive”; as for `c1csc(CN2CC3(CCNCC3)C2)n1`, “inactive”.
Regarding `CC(=O)OC1C2CCC3C1(CC(O)[C@@]1(O)[C@@H](CC(O)C1(C)C)[C@]3(C)O)C[C@@]2(C)O` (stereo not given in full), the Potency result was “inactive”.
The same measure, in the same setting: to `COc1ccc(C2Oc3c(I)c(OC)cc(OC)c3CC2O)cc1OC` (stereo not given) belongs “inactive”.
Still for that read-out and setting: as for `COc1ccc(NC(=O)Nc2cccc3cccnc23)cc1`, the figure is 15.8 µM (active).
Take `CC(C)(c1ccc(OC[C@@H]2CO2)cc1)c1ccc(OC[C@H]2CO2)cc1`: the Potency is 12.6 µM (active).
Regarding `COc1cc2c(cc1OC)[C@@H]1C(=O)c3ccc(O)c(CC=C(C)C)c3OC1CO2` (stereo not given in full), the Potency entry was “inactive”.
With `CN(C)C(=O)Oc1cc(OC(=O)N(C)C)cc(C(O)CNC(C)(C)C)c1` (stereo not given), the Potency result was “inactive”.
On to `Cc1nnc(NC(=O)c2cccn(Cc3cccc(F)c3)c2=O)s1`, for which the Potency result is “inactive”.
Same read-out and setting: as for `CCCCN1C2CCC1CC(OC(c1ccc(F)cc1)c1ccc(F)cc1)C2` (stereo not given), the figure is 12.6 µM (active); as for `C[C@]12CC[C@H](O)C[C@@H]1CC[C@H]1[C@H]2CC[C@]2(C)C(=O)CC[C@@H]12`, “inactive”; as for `Cc1ccc(N2C(=O)NC(=O)C(CCc3ccncc3)(Cc3cccc(Cl)c3Cl)C2=O)cc1` (stereo not given), “inactive”.
In the case of `CCN(CC)CCn1ncc2c(N)ncnc21`, the activity change, negative = cell killing was -0.868% [at 9.22 µM].
Take `C=CCSSCC=C`: the Potency result is “inactive”.
For the compound `CC(C)Oc1ccc(NC(=O)c2cc3ccccc3o2)cc1`, the Potency was 6.31 µM (active).
Same read-out and setting: to `C[C@@]12CCC3C(CC[C@@H]4CC(O)CC[C@@]34C)C1CCC2O` (stereo not given in full) belongs “inactive”.
Same read-out and setting: to `O=C(N/N=C/c1c(O)n(Cc2ccccc2)c(=O)[nH]c1=O)c1ccccc1` belongs “inactive”.
As to `CCN1C[C@]2(C)CC[C@H](O)[C@@]34[C@@H]5CC6[C@@H](OC)C[C@@](O)([C@@H]5[C@@H]6O)[C@H](C[C@@H]23)[C@H]14`, the Potency entry was “inactive”.
The same measure, in the same setting: as for `CN1C2CC3CC1C(O3)C2O` (stereo not given), the entry is “inactive”; as for `CCN(CC)c1ccc(C2C(C(N)=O)=C(C)Nc3nc(SCc4ccccc4)nn32)cc1` (stereo not given), “inactive”.
Turning to `Cc1cccc(Cn2cccc(C(=O)Nc3ccc4c(c3)OCCO4)c2=O)c1`, the Potency result was “inactive”.
Take `Clc1ccc(C(c2ccc(Cl)cc2)n2cc[n+](C[C@@H](OCc3ccc(Cl)cc3Cl)c3ccc(Cl)cc3Cl)c2)cc1`: the Potency is 15.8 µM (active).
Still for that read-out and setting: as for `O=C1C2CCN(CC2)C1(CO)CO`, the entry is “inactive”.
For `NCCc1c[nH]c2ccc(O)cc12`, the Potency entry is “inactive”.
As for `O=C(NC(c1ccc(Cl)cc1)P(=O)(Oc1ccccc1)Oc1ccccc1)OCc1ccccc1` (stereo not given), the Potency result is “inactive”.
Turning to `O=C(Nc1ccc(Cl)cc1C(=O)c1ccccc1)c1cc(Cl)cc(Cl)c1`, the Potency entry is “inactive”.
For the compound `CC1=CC(=O)C2=C(C)C[C@H](O)[C@H]3[C@H](C)C(=O)O[C@@H]3C12` (stereo not given in full), the Potency entry is “inactive”.
